Compounds without any hit were thinned out: in the full panel of roughly 83,000, 20% have a hit.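 For each line, cells grew in 96-well plates with the test compound present at a single concentration for 48 hours.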 Activity calls are given as the source filed them.

In this test the test system is OVCAR-5 ovarian. In words: NCI-60 one-dose screen, 48 h (100 = growth as untreated, 0 = no growth, -100 = all killed). Conditions: 10 µM unless noted. As to the method:
Growth inhibition of the OVCAR-5 human tumor cell line is measured as a screen for anti-cancer activity. Cells are grown in 96 well plates and exposed to the test compound for 48 hours. Compounds are tested at a single concentration, which is 10^-5 M for most compounds. The reported endpoint is percent growth (GI% or GIPRCNT), where numbers from 0 - 100% represent growth inhibition, and numbers from -100% - 0 represent cell death. For example, a value of 40 represents 60% growth inhibition. A value of 0 means no net growth occurred over the course of the experiment. A value of -40 indicates 40% of cells at the beginning of the experiment died by the end of the experiment. A value of -100 means all cells are dead at the end of the experiment.
NCI-60 Human Tumor Cell Lines Screen was performed using the standard one-dose NCI protocol, which is described in more detail at https://dtp.cancer.gov/discovery_development/nci-60/default.htm.
Compounds with GIPRCNT values below 10 were considered active. Activity score was based on GIPRCNT using the following formula: […]
Score is 0 for GIPRCNT values of 100 or above, 50 for GIPRCNT values of 0, and 100 for GIPRCNT values of -100.
For the compound `CCCCNc1nnc(-c2cc(-c3cc4ccccc4o3)nn2-c2ccccc2)o1`, the growth was 105% (inactive).

Take `CCNc1nc(N2CC(=O)Nc3cc(OC)ccc32)c2ccccc2n1`: the growth is 20% (inactive). As to `ClC1=C(Cl)C(Cl)=C(Cl)C1=Cc1ccc(Cl)cc1Cl`, the growth is 8.75% (active). For `CC(C)CCC[C@@H](C)[C@H]1CC[C@H]2[C@@H]3CC[C@H]4C/C(=N/O)CC[C@]4(C)[C@H]3CC[C@]12C`, the growth was 112% (inactive). Turning to `COc1ccc(C(=O)/C=C/c2cc(C(=O)c3cc(OC)c(OC)c(OC)c3)ccc2OC)cc1`, the growth is 45% (inactive). Consider `CC(Br)C(OC(=O)c1ccccc1Cl)c1cc2c(cc1Br)OCO2` (stereo not given), for which the growth was 89.6% (inactive). With `CCN(C(=O)c1cc2ncccc2[nH]1)[C@H]1CCC[C@@H](NCc2cccc(F)c2)C1` the figure was 81.6% (inactive); with `Nc1nc(Cl)c2c(ncn2Cc2ccc(CCl)cc2)n1`, 109% (inactive); with `Cc1c(C(=O)NCc2ccccc2)[n+](=O)c2cc(F)ccc2n1[O-]`, 103% (inactive).

`CCC1CCc2nc3sc(C(=O)Nc4ccccc4F)c(N)c3cc2C1` (stereo not given): the growth is 87.6% (inactive). In the case of `COc1cc(NS(C)(=O)=O)ccc1Nc1c2ccc([N+](=O)[O-])cc2nc2c(C)cccc12`, the growth was 36.8% (inactive).

With `O=C(CNC1CCCCC1)Nc1ccc(-c2nc3ccccc3s2)cc1`, the growth is 94.7% (inactive).

Take `COc1cc(/C=C2\C=C(c3ccc(F)cc3)N(Cc3ccccc3)C2=O)cc(OC)c1OC`: the growth is 89.6% (inactive). Regarding `Nc1c(C(=O)c2ccc(F)cc2)sc2nc3c(cc12)CCCC3`, the growth was 97% (inactive). For `Cc1nc(Nc2cccnc2)sc1C(=O)/C=C/c1ccc(F)cc1`, the growth is 56.4% (inactive). As for `O=C1Nc2ccc(Br)cc2C1=N/C=c1\[nH]c(=O)/c(=C/c2ccc(Cl)cc2)s1`, the figure is 106% (inactive); as for `CC/C=C\C/C=C\C[C@H]1C/C=C2/C(=O)C=C[C@H]2C/C=C\CCC(=O)O1`, 25.4% (inactive); as for `COc1cc(C2C=C(C)N=C3SC=CN32)cc(OC)c1OC` (stereo not given), 109% (inactive). On to `COc1ccc(/C=C/C(=O)/C=C/c2cc3ccc(Cl)cc3[nH]c2=O)cc1`, for which the growth is 108% (inactive). For the compound `COc1ccc(C2=NN(c3ccc(S(N)(=O)=O)cc3)C(c3cn(-c4ccccc4)nc3-c3ccc(Cl)cc3)C2)cc1` (stereo not given), the growth was 114% (inactive).

Take `COC1=CC(c2ccc[nH]2)=N/C1=C\c1[nH]c(C)c(C(=O)CCC(=O)Oc2ccc3c(c2)CCC2C3CC[C@]3(C)[C@@H](O)CC[C@@H]23)c1C` (stereo not given in full): the growth was 27.7% (inactive). As for `NS(=O)(=O)c1ccc(NCC(=O)Nc2ccc(-c3nc4ccccc4s3)cc2)cc1`, the figure is 106% (inactive). As for `CCCCCCCCCCCCCCCCC(Br)C(=O)O` (stereo not given), the figure is 99.3% (inactive); as for `c1ccc2c(c1)Oc1ccccc1C2C1c2ccccc2Oc2ccccc21`, 89.7% (inactive). Consider `O=C(Nc1cccc(Cl)c1)c1cc([N+](=O)[O-])ccc1O`, for which the growth is 68.8% (inactive). `NS(=O)(=O)c1ccc(CN2C(=O)c3cccc4cccc(c34)C2=O)cc1`: the growth was 89.6% (inactive).

Regarding `COC(=O)c1ccc(C)cc1`, the growth is 110% (inactive). Consider `Cc1oc2ncnc(Nc3ccccc3)c2c1C(=O)NCCO`, for which the growth was 93.2% (inactive). Turning to `COc1ccc(-c2nnc(COc3ccc(NS(=O)(=O)c4ccc(OC)cc4)cc3F)o2)cc1`, the growth is 94.2% (inactive). Turning to `C=CCOc1cccc(/C=C/C(=O)c2sc(Nc3cccnc3)nc2C)c1`, the growth was 108% (inactive). As for `CC/C=C\C[C@H](O)C/C=C1/C(=O)C(Cl)=C[C@@H]1C/C=C\CCCC(=O)OC`, the figure is -30% (active). For `COc1cccc2nc(Nc3ccc(NC(=O)c4ccc5ncccc5c4)cc3)ccc12`, the growth is 99.3% (inactive). As to `CCNC(=O)CCCCC(=O)c1c(C)[nH]c(/C=C2\N=C(c3ccc[nH]3)C=C2OC)c1C`, the growth was 66.3% (inactive). As for `CCN(CC)CCCNc1nc(C)cc(Nc2ccc3nc(C)cc(N)c3c2)n1`, the figure is 102% (inactive); as for `COc1cc(NC(=O)c2cc3ccccc3nc2Nc2ccc(F)cc2)cc(OC)c1OC`, 68.8% (inactive); as for `O=Nc1c(-c2c(O)[nH]c3ccc([N+](=O)[O-])cc23)[nH]c2ccc(O)cc12`, 110% (inactive). Take `CCSc1nnc(NC(=O)Cc2ccc(Cl)cc2)s1`: the growth is 97.1% (inactive).

On to `COc1ccc([N+](=O)[O-])c(/C=C/C(=O)c2ccccn2)c1`, for which the growth was 90.5% (inactive). For the compound `CSc1ccccc1C#C/C=C\C#Cc1ccccc1N1CCCCC1=O`, the growth was 96.7% (inactive).

Regarding `CC1CCN(C(=O)CSc2nc3sc4c(c3c(=O)[nH]2)CCCC4)CC1`, the growth was 102% (inactive).

Values taken from PubChem BioAssay (NCI).
